Bioassay records: PubChem BioAssay, National Center for Advancing Translational Sciences (NCATS)
PI5P4K alpha inh – blocks human PI5P4K alpha kinase activity. P48426. PI5P4Kalpha enzyme, ADP-Glo luminescence, 60 min; stronger effect = lower value. max response, %. actives 1.2% (n = 330,000); active = max response of -50% or lower; inconclusive = between -30% and -50%; inactive = -30% or higher; note: value at the top dose of about 77 µM; % is set by controls: 0 for no effect and ±100 for the full control effect
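Quantitative HTS of the MLSMR library against PI5P4Kalpha with substrate. ATP added last at 5 microM final; room temperature, 60 minutes. Remaining ATP depleted, ADP converted and read as luminescence.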
JMJD2E inh – blocks human JMJD2E demethylase activity. B2RXH2. Potency, µM (doses to about 57.1 µM), for inactives: at the top dose activity change, negative = inhibition, actives largely listed as inhibitors. JMJD2E catalytic domain, FDH-coupled NADH fluorescence (FDH is formaldehyde dehydrogenase). actives 1.6% (n = 230,000); active = well fitted inhibition curve with a large enough effect, not every such curve was filed as active; inconclusive = small, poorly fitted or top-dose-only effect, or another doubt; inactive = no such curve, though single readings can be large or run the other way;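 note: potency is the fitted concentration of half-maximal effect; 0% = wells with enzyme and -100% = buffer wells without enzyme; nearly all actives have a fitted effect of over 50% in size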
L3MBTL1 inh – L3MBTL1 (human) inhibition. actives 0.66% (n = 230,000). Potency, µM (series often up to 57.1 µM), for the others: at the top dose activity, negative = inhibition, most hits filed as inhibitors. AlphaScreen L3MBTL1–H3K9me1 peptide binding. Q9Y468. AID 485360; note: potency is the fitted concentration of half-maximal effect; % is set by controls: 0 for no effect and ±100 for the full control effect; nearly all actives have a fitted effect of over 60% in size
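First, the protein-peptide complex forms for 30 min at room temperature (L3MBTL1 50 nM, biotinylated H3K9me1 peptide 75 nM). Next, compounds are pin-transferred and incubated 30 min. Finally, AlphaScreen beads are added and read after 30 min.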
HP1b chromo inh – blocks HP1-beta chromodomain binding to methylated histone tails. AlphaScreen HP1-beta / biotin-H3K9me3 peptide binding. Potency, µM (doses to about 114 µM), without a hit: at the top dose activity change, negative = inhibition, hits mostly inhibitors. actives 0.56% (n = 390,000). AID 540317; note: potency is the fitted concentration of half-maximal effect; nearly all actives have a fitted effect of over 70% in size
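Compound inhibition of the preformed complex between 50 nM HP1-beta and 50 nM biotinylated H3K9me3 peptide was read by AlphaScreen. Buffer was PBS pH 7.4 with 0.01% Tween-20. Incubations ran 30 min at room temperature, with 10 ug/mL donor/acceptor beads.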
BAZ2B inh – BAZ2B (human) inhibition | Q9UIF8 | AID 504333 | AlphaScreen BAZ2B-H3K14Ac peptide displacement | actives 4.4% (n = 360,000) | Potency, µM (doses to about 114 µM), for the others: at the highest dose activity change, negative = inhibition, most hits filed as inhibitors; note: potency is the fitted concentration of half-maximal effect; % is set by controls: 0 for no effect and ±100 for the full control effect; nearly all actives have a fitted effect of over 60% in size
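Inhibition is scored as reduced AlphaScreen emission. The BAZ2B/b-H3(5-23)K14Ac complex (50 nM each) in PBS pH 7.4, 0.01% Tween-20 meets compound (up to 110 uM) for 30 min at RT before bead addition.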
JMJD2A Tudor – blocks the human JMJD2A Tudor domain. AlphaScreen JMJD2A-Tudor / H3K4me3 peptide binding. Potency, µM (highest dose often 114 µM), for the others: at the highest dose activity change, negative = inhibition, usual class: inhibitors. actives 4.4% (n = 390,000). AID 504339; note: potency is the fitted concentration of half-maximal effect; % is set by controls: 0 for no effect and ±100 for the full control effect; nearly all actives have a fitted effect of over 50% in size
The depositor's hits bear a star; ? = inconclusive; . = not tested or not shown; ! = a repeat was not active; [ ] = dose if it differs, or a comment. Sampled rows, rich in hits. Any-hit rate of the full collection: about 5.7%. Unless noted, calls come from the whole dose curve; as a rule, active = well fitted inhibition curve with a large enough effect; inconclusive = small, poorly fitted or top-dose-only effect; inactive = no such curve, though single readings can be large or run the other way.

SMILES	PI5P4K alpha inh	JMJD2E inh	L3MBTL1 inh	HP1b chromo inh	BAZ2B inh	JMJD2A Tudor
Cc1nnsc1C(=O)N/N=C/c1ccccc1	-1	2%	-9%	10%	1%	-15%
CC(=O)c1c(C)[nH]c(C(=O)Nc2cccc(C#N)c2)c1C	-4	.	.	7%	-29%	-17%
Clc1cccc(N/N=C/c2ccc(N3CCOCC3)s2)c1	11	11µM*	-15%	21%	50µM*	-14%
CC(C)[C@@H](CO)NC(=O)c1ccc2c3n(nc2c1)-c1ccccc1CO3	-7	?	.	11%	5%	-12%
O=C(O)c1ccc(N=NNc2cccc([N+](=O)[O-])c2)cc1	-53*	-5%	-3%	-4%	-30%	-16%
Cc1sccc1C1C(C#N)=C(N)SC(N)=C1C#N	.	-4%	-2%	.	-35%	.
COc1cc(C2NCC(c3ccc(Cl)cc3Cl)c3c2[nH]c2ccccc32)cc(OC)c1OC (stereo unspecified)	4	1%	-19%	?	35µM*	45µM*
CCn1cc(C(=O)O)c(=O)c2cc(S(=O)(=O)N(C)C)ccc21	.	?	-6%	11%	-2%	20µM*
O=[N+]([O-])c1cc(/C=N/Nc2nc3ccccc3[nH]2)c(O)cc1O	-73*	2%	?	?	20µM*	28µM*
Cn1cccc1/C=N/NC(=O)CNc1ccc2ccccc2c1	9	-10%	-29%	?	25µM*	56µM*
CCCCN(CC)C(=O)Cn1nc(C)c2c(C)n(-c3ccccc3)nc2c1=O	.	.	.	28%	-11%	1%
c1ccc(CNCCC(Cc2ccccc2)c2ccco2)cc1 (stereo unspecified)	18	5%	-16%	1%	-32%	-9%
Cc1ccc(C2c3c(-c4cc(C)ccc4O)n[nH]c3C(=O)N2Cc2ccco2)cc1 (stereo unspecified)	.	.	.	0%	22µM*	?
O=C(CSC1=Nc2ccccc2C2=NC(Cc3ccccc3)C(=O)N12)Nc1cccc(Cl)c1 (stereo unspecified)	.	.	.	21%	-13%	-17%
COc1cccc(OCc2cc(=O)n3c(-c4ccccc4)csc3n2)c1	.	.	.	12%	?	-33%
CCN=c1scc(C)n1/N=C/c1cc(Br)c(O)c(OC)c1	-6	?	.	?	13µM*	79µM*
Cc1oc2c(cc(NS(=O)(=O)c3ccc(C(C)C)cc3)c3ccccc32)c1C(=O)O	-23	.	.	-14%	50µM*!	?
COc1ccccc1CNCC(=O)Nc1ccc(C(F)(F)F)cc1	0	-27%	.	6%	56µM*	-14%
c1ccc(-c2ccccc2OCCN2CCOCC2)cc1	-8	?	8%	20µM*	79µM*	14µM*
COc1cc(-c2noc(C)c2/C=C/c2cccc([N+](=O)[O-])c2)cc(OC)c1OC	1	.	-11%	22%	?	-27%
CCOC(=O)Cc1c(C)[nH]c(=S)[nH]c1=O	2	3%	3%	20%	-13%	56µM*
CC1CC(C)CN(CCCOc2ccccc2[N+](=O)[O-])C1 (stereo unspecified)	-7	8%	-11%	?	-30%	32µM*
COc1ccc(NC(=S)N(CCCN2CCCC2)Cc2cccn2Cc2ccc(Cl)cc2)cc1Cl	1	-2%	.	-9%	28µM*	?
CC1CCN(c2csc3ccc(F)cc3c2=O)CC1	.	.	.	17%[57 µM]	-20%	-28%
O=C1CC(=O)N(C2CCCCC2)C(=O)N1c1ccccc1S(=O)(=O)Oc1ccccc1	-64*	.	.	.	.	.
Cc1ccc(C)c(N2CCN(C(=O)c3cc4c(=O)n(Cc5ccco5)ccc4nc3C)CC2)c1	.	.	.	-13%	?	?
S=c1[nH]nc(-c2cc(-c3ccccc3)n[nH]2)n1/N=C/C=C/c1ccco1	-96*	?	?	?	?	?
C[C@H](CO)N1C[C@H](C)[C@@H](CN(C)S(=O)(=O)c2ccccc2)Oc2ccc(NC(=O)CCC(F)(F)F)cc2C1=O	7	.	2%	48%	.	-23%
CCN(c1ccccc1)S(=O)(=O)c1c(-c2ccc(C)cc2)csc1C(=O)OC	.	.	.	3%	16%	-3%
